Assay outcomes as filed in PubChem BioAssay.
PNC assembly inh – blocks assembly of the perinucleolar compartment; activity change (PNC), negative = inhibition, % at 10 µM; AID 2417; 140,000 tested, 3.1% active; PC3M PTB-GFP, PNC prevalence imaging, 16 h; active compounds read low;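 active means readout at or below -70, meaning at least 70% loss of cells showing the perinucleolar compartment, a nuclear body marking cancer cells; inconclusive means readout between -30 and a set limit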;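 further: plate controls were DMSO wells for no effect and camptothecin positive control wells for full effect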
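Read-out is percentage of cells bearing a perinucleolar compartment, from automated 20x imaging of fixed, Hoechst-stained PC3M PTB-GFP cells. Cells were seeded 4 h, then exposed 16 h to compound (23 nl of library stock) in duplicate plates.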
HTT aggregate – inhibitors of mutant huntingtin aggregate formation in PC12 cells; Potency, µM (doses to about 46.1 µM), for the others: at the highest dose activity change, negative = inhibition, hits mostly inhibitors; 220,000 tested, 1.1% active; PC12 HttQ103-GFP aggregates, Acumen cytometry, 40 h; AID 1688; further: potency means the concentration at half of the fitted maximal effect; on the % scale 0 is the no-effect control and ±100 the full control effect; nearly all actives have a fitted effect of over 60% in size
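Ecdysone-promoter PC12 model expressing HTT exon 1 Q103 fused to GFP, induced by tebufenozide at 100 nM final. Compounds titrated; aggregates sized 1–25 µm scored on a 488 nm laser cytometer.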
HTT ATP protect – Huntington cell model cytoprotection by ATP luminescence; PC12 HTT-Q103 induced, cytoprotection, ATP luminescence, 40 h; Potency, µM (titrated, usually from 56.4 µM), inactives show cytoprotection (ATP increase), usual class: activators; 230,000 tested, 0.14% active; AID 1471; further: potency means the concentration at half of the fitted maximal effect; % of control where 0% means no effect; nearly all actives have a fitted effect of over 45% in size
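Huntington model: PC12 line, ecdysone-inducible HTTQ103 exon1–GFP, tebufenozide 100 nM. Test articles in a dose series. Endpoint luminescence from cellular ATP.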
ALDH1A1 block – inhibitors of human aldehyde dehydrogenase 1A1; Purified ALDH1A1, NADH fluorescence, propionaldehyde substrate; P00352; Potency, µM (top dose mostly 75.3 µM), for inactives: at the highest dose activity, negative = inhibition, hits mostly inhibitors; 220,000 tested, 7.3% active; AID 1030; active means well fitted inhibition curve with a large enough effect, not every such curve was filed as active; inconclusive means small, poorly fitted or top-dose-only effect, or another doubt; inactive means no such curve, though single readings can be large or run the other way;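 further: potency means the concentration at half of the fitted maximal effect; plate controls were no enzyme wells and a reference inhibitor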
CBFb-RUNX1 inh – inhibitors of human CBF-beta and RUNX1 interaction; AlphaScreen CBFb-His/RUNX1-biotin binding, biochemical; Potency, µM (series often up to 59.8 µM), for inactives: at the highest dose activity, negative = inhibition, most hits filed as inhibitors; 230,000 tested, under 10 active; further: % of control where 0% means no effect
Target sequence (Q01196 whole entry, looked up): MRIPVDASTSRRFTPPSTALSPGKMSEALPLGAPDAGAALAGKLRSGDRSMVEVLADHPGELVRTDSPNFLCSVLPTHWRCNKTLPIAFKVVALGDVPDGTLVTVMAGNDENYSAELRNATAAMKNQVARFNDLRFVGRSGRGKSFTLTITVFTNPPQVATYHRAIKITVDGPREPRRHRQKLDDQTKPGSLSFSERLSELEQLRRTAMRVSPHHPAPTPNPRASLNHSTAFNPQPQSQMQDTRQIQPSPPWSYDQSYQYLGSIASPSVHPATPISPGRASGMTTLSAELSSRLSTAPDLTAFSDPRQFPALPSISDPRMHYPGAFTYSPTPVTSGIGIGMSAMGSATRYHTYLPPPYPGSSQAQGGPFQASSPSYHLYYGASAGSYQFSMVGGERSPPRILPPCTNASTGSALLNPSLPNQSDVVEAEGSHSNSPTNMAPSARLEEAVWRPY
Target sequence (Q13951 whole entry, looked up): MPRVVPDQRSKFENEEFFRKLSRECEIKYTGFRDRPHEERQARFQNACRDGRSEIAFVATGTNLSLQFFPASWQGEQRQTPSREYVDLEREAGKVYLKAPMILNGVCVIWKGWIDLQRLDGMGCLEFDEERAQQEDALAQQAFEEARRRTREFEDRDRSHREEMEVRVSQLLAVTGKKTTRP
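Interaction loss through any mechanism counts as activity. Pre-formed complex of His-CBF-beta and biotin-RUNX1 (30 nM apiece) is incubated with compound 15 min, then with 50 ng nickel and 50 ng streptavidin beads for 90 min before AlphaScreen detection.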
HPGD inh – HPGD (human) dehydrogenase inhibition. purified HPGD, NADH fluorescence kinetic, PGE2 substrate. Potency, µM, for inactives: at the highest dose activity change, negative = inhibition, actives largely listed as inhibitors. 150,000 tested, 4.3% active. AID 894; active means well fitted inhibition curve with a large enough effect, not every such curve was filed as active; inconclusive means small, poorly fitted or top-dose-only effect, or another doubt; inactive means no such curve, though single readings can be large or run the other way; further: potency means the concentration at half of the fitted maximal effect; on the % scale 0 is the no-effect control and ±100 the full control effect
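NADH formation kinetics: reaction with 30 uM PGE2 and 1 mM NAD+ (final), 20 nM enzyme, Tris-HCl pH 8 with Tween 20, after 15 min compound preincubation at room temperature. Fluorescence change, last versus first of five reads.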
* = called active by the depositor; ? = inconclusive; · = not tested or not shown; ! = not confirmed by another sample; [ ] = another dose, or the depositor's remark. This is a sample that favours compounds with a hit; in the whole collection about 11% have one here. Unless noted, the call rests on the fitted dose curve; in most records, active means well fitted curve in the direction sought with a large enough effect; inconclusive means small, poorly fitted or top-dose-only effect, or another doubt; inactive means no such curve, though single readings can be large; an effect the other way counts as inactive or inconclusive.

SMILES	PNC assembly inh	HTT aggregate	HTT ATP protect	ALDH1A1 block	CBFb-RUNX1 inh	HPGD inh
CN(C)S(=O)(=O)c1ccc(NC(=O)CN2CCOCC2)cc1	·	14.1%[9.22 µM]	13.2%[10 µM]	·	8.0%	·
CC1CC2=C(NC(=S)NC2c2cccc(F)c2)/C(=C/c2cccc(F)c2)C1 (configuration not stated)	·	2.0%[9.22 µM]	0.1%[10 µM]	1.26µM*	?	·
O=C(NC(=S)Nc1ccc(Cl)cc1)c1ccccc1	·	19.7%[9.22 µM]	18.9%[10 µM]	15µM*	-7.5%	·
CCCn1c(SCC(=O)N2c3ccc(F)cc3CCC2C)nnc1-c1ccccn1 (configuration not stated)	-118.9*	6.6%	10.0%[10 µM]	?	-5.8%	-10.0%
COc1ccc(S(=O)(=O)N(C(=O)c2ccco2)c2cc3sc(=O)oc3c3ccccc23)cc1	?	18.8%	-4.0%[10 µM]	25.1µM*	?	?
COc1ccc(NC(=O)Cn2ncc(Cl)c(Cl)c2=O)cc1S(=O)(=O)N1CCOCC1	-25.9	?	43.6%[10 µM]	11.2µM*	?	-3.7%
CS(=O)(=O)N1CCC2(CC1)CN(Cc1nccs1)C2	·	·	16.1%	2.4%	·	-9.1%
Nn1c(SCc2cccc3ccccc23)nnc1-c1ccco1	-0.7	-3.2%	-2.0%	-8.4%	-3.2%	14.1µM*
O=C(CSc1nnc(-c2ccco2)c(-c2ccco2)n1)c1ccccc1	·	17.9%[9.22 µM]	35.4%[10 µM]	-5.7%	2.9%	·
CC(C)=CCC/C(C)=C/CO/N=C1/C[C@@H](O)[C@@H](O)[C@@H]2[C@@H]3C(=O)N(c4cccc(Oc5ccccc5)c4)C(=O)[C@H]3CC[C@H]12	·	·	3.9%[10 µM]	1.5%[13.5 µM]	8.1%[13.1 µM]	·
O=C(NCc1cccs1)c1ccc([N+](=O)[O-])cc1Cl	-28.8	1.6%	-14.1%[10 µM]	11.7%	2.2%	?
CCOC(=O)O[C@@H](C)OC(=O)[C@@H]1N2C(=O)[C@@H](NC(=O)[C@@H](N)c3ccccc3)[C@H]2SC1(C)C	·	2.4%[20.6 µM]	?	9.8%[20.9 µM]	17.2%[21.7 µM]	-9.1%
CCOC(=O)C1=C(C)NC(C)=C(C(=O)OCC)C1C(=O)OC1CCOC1=O (configuration not stated)	-9.2	-3.6%	19.1%	?	16.0%	?
Cc1ccc(S(=O)(=O)NCc2ccc(C(=O)N3CCN(c4ccccn4)CC3)cc2)cc1	?	8.4%	-4.8%	7.1%	0.0%	-5.8%
Cn1c(=O)c(C(=O)Nc2ncccc2O)c(O)c2ccccc21	-13.2	6.0%	-27.9%	-5.1%	2.9%	22.4µM*
Cc1ccccc1N=CC=C1OC(C)(C)C(C)(C)O1	-21.9	11.2%	15.1%[10 µM]	0.8%	6.2%	?
COc1ccc(S(=O)(=O)N2CCCCC2)cc1NC(=O)CN1CCN(C(C)=O)CC1	·	29.9%	·	9.5%	7.2%	·
Cc1ccc(-c2ccc(C(=O)Nc3cccc(F)c3)o2)c2ccccc12	35.2	22.4µM*	·	?	1.8%[2.36 µM]	?
COc1ccc(CCNC(=O)C2CCN(S(=O)(=O)c3ccc(Cl)cc3)CC2)cc1OC	-100.0*	-20.4%	-11.7%[10 µM]	-6.6%	-2.6%	-7.9%
COc1ccc(CCNC(=O)C(=O)NCc2ccc(Cl)cc2)cc1OC	·	2.7%	-18.0%	0.631µM*	-18.1%	·
O=C(CCc1ccccc1)NNC(=S)NC(=O)c1ccc(Cl)cc1	?	-10.7%	3.1%	11.2µM*	1.7%	-27.0%
O=c1cc(-c2ccc(O)cc2)oc2cc(OC3OC(CO)C(O)C(O)C3O)c(C3OC(CO)C(O)C(O)C3O)c(O)c12 (configuration not stated)	·	·	·	·	11.8%	·
O=C(O)c1cc(=O)c2ccc(Cl)cc2[nH]1	·	·	22.1%	-2.3%	-2.7%	28.2µM*!
Nc1nc(CSc2ncn(-c3ccccc3)n2)cs1	?	3.6%	-11.5%	-10.1%	0.6%	-14.3%
CCCCn1c(-c2csc3ccccc23)n[nH]c1=S	3.8	-5.4%	-37.1%	?	4.7%	?
SMILES	PNC assembly inh	HTT aggregate	HTT ATP protect	ALDH1A1 block	CBFb-RUNX1 inh	HPGD inh
O=C(CSc1ccc2nnc(CCNS(=O)(=O)c3ccccc3)n2n1)Nc1nc2ccccc2s1	-13.0	0.1%	-0.2%[10 µM]	25.1µM*	10.0%	-4.5%
O=c1c(-c2cc(F)cc(F)c2)nc2cnc(N3CCNCC3)nc2n1-c1ccccc1	·	·	-6.0%	?	·	·
CCN1C(=O)NC2=C(C(=O)c3ccccc32)C1c1ccccc1F (configuration not stated)	?	2.5%	-21.0%	0.316µM*	-22.9%	-10.2%
COc1ccc(-c2nc3ccccc3c(=O)n2NC(=O)Cc2ccccc2)cc1	27.7	?	22.7%[10 µM]	?	-3.2%	-1.5%
COCCn1c(=O)c(-c2ccccc2)nc2cnc(Nc3cccc(OC)c3)nc21	·	·	-26.9%	4.6%	·	·
CCC[C@@H]1C[C@@]1(CCC)C(NC(=O)c1cccs1)c1ccc(Cl)cc1 (some centres not stated)	·	·	-7.3%	8.7%	13.4%	-9.1%
Cc1cc(C)nc(NS(=O)(=O)c2ccc(NC(=O)COc3ccccc3)cc2)n1	27.1	19.1%	-0.7%	6.1%	7.4%	0.2%
Cc1ccc(C)c(C(C)NC(=O)CC#N)c1 (configuration not stated)	·	·	·	-4.5%	4.6%	·
Cc1cc(Cl)ccc1OCc1n[nH]c(=S)n1C1CCCCC1	-9.6	16.8%	1.7%[10 µM]	?	5.2%	5.01µM*
CCOc1ccc(C(=O)c2cccs2)cc1	16.8	-32.4%	-10.8%	0.7%	10.7%	15.8µM*
CCSc1n[nH]c(=S)s1	·	-6.7%	-24.6%	1.78µM*	-11.5%	·
CS(=O)(=O)Nc1cccc(-c2ccc3ncnc(N4CCNCC4)c3c2)c1	·	·	-38.1%	-3.2%	·	·
CCOC(=O)C1(Cc2ccc(Cl)cc2)CCN(C(=O)c2sc(C)nc2C)CC1	·	0.3%[9.22 µM]	6.3%[10 µM]	35.5µM*	5.2%	·
CCOC(=O)c1ccc(NC(=O)CN2C(=O)C(=O)N(CC(C)C)C2=O)cc1	-25.7	0.9%[9.22 µM]	11.1%	13.2%	1.9%	-11.6%
O=S(=O)(c1ccc(Cl)c(NC(=S)N/N=C/c2c(F)cccc2F)c1)N1CCOCC1	-13.7	10.7%	38.5%[10 µM]	-15.2%	-9.9%	·
O=C(COn1nnc2ccccc21)N1CCN(Cc2ccccc2)CC1	·	12.0%	1.3%	?	5.0%	·
Cc1ccc(C)c2[nH]c(=O)c(CN(Cc3cccs3)C(=S)NCc3ccco3)cc12	50.5	-19.1%	-23.4%[10 µM]	25.1µM*	-15.0%	-10.1%
O=C(CSc1ccccn1)Nc1ccc(Br)cn1	-13.6	12.1%	-4.6%	-10.6%	2.3%	-11.2%
BrC(Br)C(Br)Br	·	·	-11.5%	12.4%	4.1%[21.7 µM]	-2.4%
